Screening data as filed in PubChem BioAssay.
AddAB inh = less growth of phage-infected E. coli with AddAB. E. coli expressing H. pylori AddAB, absorbance growth. inhibition, % at 11.9 µM. 0.29% of 330,000 active; in the data active = inhibition above about 12%
Tat transport = inhibitors of E. coli Tat protein transport; inhibition, % at 10 µM; 0.036% of 340,000 active; E. coli MC4100 TorA-mCherry Tat export, fluorescence;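 active = mean replicate inhibition at least 50% and at least half of replicates individually reaching 50%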;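 also: exported cargo escapes ClpAP degradation while cytoplasmic cargo is degraded and loses fluorescence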
phage Ecoli inh = E. coli growth loss with phage present. 0.26% of 360,000 active. growth absorbance. inhibition, % at 11.9 µM; in the data active = inhibition above about 11%
E coli growth-1 = counter-screen for AddAB inhibitors: E. coli growth inhibition | E. coli V3065 growth, OD600 absorbance, 18 h | inhibition, % at 11.9 µM | 0.27% of 330,000 active | AID 449728;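 active = inhibition above the campaign's mean inhibition across all tested compounds plus 3 SD, cut at about 9.9% in these data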;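 also: uninfected addAB+ strain grown without phage in ampicillin broth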
E coli growth-2 = blocks Escherichia coli growth; OD600, 23 h; hits give low values; OD600 absorbance (no concentration beside the values); 0.21% of 330,000 active; AID 1053175;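 active = OD600 absorbance below the run mean of sample wells minus 3.6 SD, in any replicate, cut at about 0.56 in these data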
AddAB confirm = confirmation screen: growth loss of phage-infected E. coli expressing H. pylori AddAB | 64% of 880 active | inhibition, % at 11.9 µM | E. coli V3065 expressing H. pylori AddAB, T4 phage, OD; T4 phage with gene 2 nonsense mutations | shares compounds with AddAB inh;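 active = mean inhibition above a set limit taken from the earlier primary screen, cut at about 13% in these data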;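 also: higher means less bacterial growth since AddAB block lets phage replicate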
RecBCD counter = AddAB counter-screen: growth loss of RecBCD+ E. coli infected with mutant T4 phage | inhibition, % at 11.9 µM | AID 488955 | 73% of 880 active | E. coli V66 + mutant T4 phage, OD growth | shares compounds with AddAB inh;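 active = mean inhibition above the mean of solvent-only control wells plus 3 SD, cut at about 4% in these data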;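 also: optical density read after an 18 h incubation at 37 °C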
Bact viability = counter-screen for AddAB inhibitors: inhibitors of bacterial viability; shares compounds with AddAB inh; absorbance (AddAB counterscreen); inhibition, % at 11.9 µM; 35% of 880 active; in the data active = inhibition above about 25%
Of the large screens only hits and unclear results are named; the others gave an inactive call (follow-up assays come after a bar, where shown). Compounds with a hit are over-represented: about 0.51% of the library has one in this group of screens.

Nc1nnnn1N=Cc1ccccc1OCc1ccc(Cl)cc1	none (no result: AddAB inh, Tat transport, phage Ecoli inh, E coli growth-1)
C#CCOCCOCCOCCNc1nc(N2CCN(C(=O)C(CCCCN)n3cc(CCCC)nn3)CC2)nc(N2CCN(C(=O)C(C(C)C)n3cc(CCO)nn3)CC2)n1 (stereo not given)	none (no result: AddAB inh, Tat transport, phage Ecoli inh, E coli growth-1)
CC(C)(C)OC(=O)CNC(=O)c1[nH]cnc1C(=O)NC(CCCCNC(=O)OC(C)(C)C)C(=O)OC(C)(C)C (stereo not given)	none (no result: AddAB inh, Tat transport, phage Ecoli inh, E coli growth-1)
O=C(Nc1ccc2[nH]c(=O)[nH]c2c1)c1ccc([N+](=O)[O-])o1	AddAB inh 18, E coli growth-1 19 | AddAB confirm 57 | RecBCD counter 9.0 | Bact viability inactive
Oc1c(Cl)c(Cl)c2ncccc2c1Cl	none (no result: AddAB inh, E coli growth-1)
Cc1ccc(S(=O)(=O)NN=Cc2ccc([N+](=O)[O-])o2)cc1	E coli growth-2 0.47 (no result: AddAB inh, Tat transport, phage Ecoli inh, E coli growth-1)
CC(C)C(=O)N1CCN(c2ccc(NC(=O)c3ccc([N+](=O)[O-])o3)cc2)CC1	AddAB inh 13 | AddAB confirm 29 | RecBCD counter inactive | Bact viability inactive
COC(=O)CCCC1CC2(CC(CCCO[Si](C)(C)C(C)(C)C)N1C(=O)OC(C)(C)C)OCCO2 (stereo not given)	none (no result: AddAB inh, Tat transport, phage Ecoli inh, E coli growth-1)
O=C(Nc1ccccc1O)c1ccccc1O	AddAB inh 23.7, E coli growth-1 13.3, E coli growth-2 0.478 | AddAB confirm inactive | RecBCD counter 8.2 | Bact viability inactive
CCc1ccc2[nH]c3nc(N/N=C/c4ccc(O)cc4O)nnc3c2c1	E coli growth-1 11 (no result: E coli growth-2)
O=C(CN(Cc1ccccc1Cl)C(=O)CNS(=O)(=O)c1ccc(F)cc1)NCC1CCCO1 (stereo not given)	Tat transport 53
Cc1ccc(Nc2cc(C)c3c(O)cccc3n2)cc1C	E coli growth-2 0.5
Cc1cc2ncn(N=Cc3ccc([N+](=O)[O-])o3)c2cc1C	none (no result: AddAB inh, Tat transport, phage Ecoli inh, E coli growth-1)
O=C(N/N=C/C(Br)=C\c1ccccc1)c1ccc2nc[nH]c2c1	AddAB inh 12 (no result: E coli growth-2) | AddAB confirm inactive | RecBCD counter inactive | Bact viability inactive
O=C(Nc1ccc(Cc2ccncc2)cc1)c1cccc([N+](=O)[O-])c1	none
c1ccc2nc(-c3ccc(N4CCOCC4)cc3)ccc2c1	AddAB inh 40, E coli growth-1 43 | AddAB confirm inactive | RecBCD counter inactive | Bact viability inactive
CN1/C(=C/c2cc[n+](C)c3ccccc23)C=Cc2ccccc21	E coli growth-2 0.34 (no result: AddAB inh, phage Ecoli inh, E coli growth-1)
CC1OC2(C)OC(=N)C1(C#N)C(C#N)(C#N)C2c1ccccc1 (stereo not given)	AddAB inh 37, E coli growth-1 23 | AddAB confirm inactive | RecBCD counter inactive | Bact viability inactive
Oc1c(CN2CCc3ccccc3C2)cc(Cl)c2cccnc12	E coli growth-2 0.43 (no result: phage Ecoli inh)
O=[N+]([O-])c1ccc(C(O)C(CO)NC(=S)Nc2ccccc2)cc1 (stereo not given)	none
CCC(C)NC(=O)c1cn(CC)c2cc(N3CCN(C(=O)c4ccco4)CC3)c(F)cc2c1=O (stereo not given)	AddAB inh 18, E coli growth-1 12 | AddAB confirm 96 | RecBCD counter inactive | Bact viability inactive
Oc1ccccc1N=N/C(=N/Nc1ccccc1O)c1ccccc1	none (no result: E coli growth-2)
CCn1cc(C(=O)O)c(=O)c2cc(F)c(NN=Cc3ccccc3[N+](=O)[O-])cc21	none (no result: AddAB inh, Tat transport, phage Ecoli inh, E coli growth-1)
Nc1nc(Nc2ccc(Cl)cc2)nc2ccccc12	E coli growth-2 0.352
CC(=NNC(=O)c1ccc(Br)s1)c1cccnc1	none (no result: AddAB inh, Tat transport, phage Ecoli inh, E coli growth-1)
CCCCCC[N+](C)(C)CCSSCC[N+](C)(C)CCCCCC	none
Cc1c(-n2cc(C(=O)O)c(=O)c3cc(F)c(N4CCCC(O)C4)c(F)c32)c(=O)n(-c2ccccc2)n1C (stereo not given)	none
